# Laboratory results as given in PubChem BioAssay (NCI).
# This is part of a sample that, as a whole, favours compounds with a hit. Of some 83,000 tested, about 20% had one in any assay.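 Cell lines were cultured in 96-well plates, exposed to a single compound concentration, and assessed for percent growth 48 hours later.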 A number with no mark means an inactive call. Calls of active or inactive are those of the source. How the source made its calls: active means growth percent below 10; inactive means the rest.
# Assays:
# Test in all cases: NCI-60 one-dose screen, 48 h (100 = growth as untreated, 0 = no growth, -100 = all killed)
# Settings in all cases: 10 µM unless noted
# SN12C renal = system: SN12C renal
# UO-31 renal = system: UO-31 renal
# TK-10 renal = system: TK-10 renal
# ACHN renal = system: ACHN renal
# CAKI-1 renal = system: CAKI-1 renal
# A498 renal = system: A498 renal
# CCRF-CEM leukemia = system: CCRF-CEM leukemia
# MOLT-4 leukemia = system: MOLT-4 leukemia
# EKVX NSCLC = system: EKVX NSCLC
Structure (SMILES),growth (SN12C renal),growth (UO-31 renal),growth (TK-10 renal),growth (ACHN renal),growth (CAKI-1 renal),growth (A498 renal),growth (CCRF-CEM leukemia),growth (MOLT-4 leukemia),growth (EKVX NSCLC)
Cc1cccnc1NC1OC(=O)c2ccccc21 (stereo not given),105%,85.8%,97%,103%,99.5%,94.7%,104%,99.3%,
Oc1ccc(N=Cc2ccc(OCc3ccccc3)cc2)cc1,101%,79.9%,99.3%,99.7%,98.1%,75.8%,82.4%,97.1%,
C#CCSc1nnnn1-c1ccccc1,88%,91.1%,80.4%,70.2%,78.5%,40%,83.9%,87.9%,
CCOC(C=O)OCC,102%,94.4%,93.1%,112%,,93.3%,99.1%,85.2%,
O=C(CCl)Nc1ccccc1SCc1cc(Cl)cc2c1OCOC2,91.3%,75.7%,126%,85.5%,,103%,-27.5% (active),50.7%,
Nc1cccc2cccc(O)c12,91%,52.8%,83.7%,80%,101%,97.9%,52.8%,83%,
CC(O)C(F)(F)C(F)(F)C(F)(F)F (stereo not given),110%,95.3%,102%,93.8%,,120%,108%,96.4%,
COc1nc(Nc2cccc(C(F)(F)F)c2)nc(OC)n1,102%,84.3%,111%,110%,103%,85.3%,95.5%,86.4%,
CC(C)(N)CO[C@H]1C[C@H]2CC[C@@]1(C)C2(C)C,100%,91.8%,105%,100%,97%,81.7%,105%,107%,
FC(F)(F)c1cc(NC2=NCCN=C(Nc3cc(C(F)(F)F)cc(C(F)(F)F)c3)SS2)cc(C(F)(F)F)c1,47.2%,35.1%,58.4%,43.5%,48.1%,58%,28.8%,51.2%,
Cc1ccc(S(=O)(=O)CCCl)cc1,99%,74.2%,97.4%,98.2%,,95.2%,101%,95.5%,
C[n+]1cc2cc3c(cc2c2ccccc21)OCO3,9.45% (active),72%,92.8%,106%,102%,72.8%,57.5%,12.4%,
CC(CCC#N)(CCC#N)C(=O)c1ccccc1,,77.1%,106%,114%,,89.9%,93.3%,97.8%,115%
C=CCC(OC(C)=O)c1ccc(C(C)C)cc1 (stereo not given),,84.9%,96.4%,108%,121%,87.3%,102%,105%,113%
C=C1SC(=Nc2c(C)cccc2C)N(c2nc(Cl)nc(Cl)n2)C12CCCCC2,107%,75.6%,108%,,96.6%,113%,95.9%,95.5%,
BrCc1cccc(C[P+](c2ccccc2)(c2ccccc2)c2ccccc2)c1,57.7%,,90.8%,,,84.1%,36.1%,84.9%,
NC(=S)N/N=C/c1ccc(Cl)cc1,128%,94.8%,106%,108%,,99.5%,,88.4%,
CCCOCc1cn[nH]n1,,91.6%,102%,110%,104%,100%,109%,106%,103%
Clc1ccc(-c2noc(/C=C\c3ccccc3)n2)cc1,105%,,115%,98.3%,96.1%,93.7%,92.3%,98.4%,
CCOC(=O)C(C#N)=C1CCN(C)CC1,,,108%,97.9%,92.4%,100%,99.2%,58.5%,
O=C(O)c1cccc(-n2ncc(Cl)c(Cl)c2=O)c1,100%,107%,154%,106%,98.6%,113%,98.3%,96.5%,
COC(=O)Cc1cc(COC(C)=O)ccc1C,,81.3%,88.5%,103%,116%,95.4%,96.1%,98.4%,119%
COc1ccc(/C=N/NC(=O)COCC(=O)N/N=C/c2ccc(OC)cc2)cc1,99%,92.5%,115%,97.2%,,85.6%,,98.3%,
COC(=O)c1cccc([N+](=O)[O-])c1,95.2%,98.2%,101%,109%,108%,92.9%,,105%,
O=C(CCl)Oc1ccc([N+](=O)[O-])cc1,116%,,109%,109%,124%,133%,95.9%,105%,112%
CCN(C(=O)Nc1ccccc1Cl)c1ccccc1,113%,91.4%,121%,96.2%,96.2%,102%,110%,,
